Results from PMC7862700, “An all-to-all approach to the identification of sequence-specific readers for epigenetic DNA modifications on cytosine”.

Legend:
Test in all cases: DAPPL (digital affinity profiling via proximity ligation, sequencing); 10 mM Tris-HCl pH 7.5, 50 mM NaCl, 1 mM DTT, 4% glycerol, room temperature, 30 min; GST-TFs on glutathione beads, 16-mer random dsDNA library, 0.1% formaldehyde crosslink after washing; high values mean tight binding
Details in all cases: protein: recombinant; tags: N-terminal GST; dsDNA, one strand shown
ELK1 = target: T1, ELK1 (Homo sapiens, UniProt P19419 1-428)
T1 sequence: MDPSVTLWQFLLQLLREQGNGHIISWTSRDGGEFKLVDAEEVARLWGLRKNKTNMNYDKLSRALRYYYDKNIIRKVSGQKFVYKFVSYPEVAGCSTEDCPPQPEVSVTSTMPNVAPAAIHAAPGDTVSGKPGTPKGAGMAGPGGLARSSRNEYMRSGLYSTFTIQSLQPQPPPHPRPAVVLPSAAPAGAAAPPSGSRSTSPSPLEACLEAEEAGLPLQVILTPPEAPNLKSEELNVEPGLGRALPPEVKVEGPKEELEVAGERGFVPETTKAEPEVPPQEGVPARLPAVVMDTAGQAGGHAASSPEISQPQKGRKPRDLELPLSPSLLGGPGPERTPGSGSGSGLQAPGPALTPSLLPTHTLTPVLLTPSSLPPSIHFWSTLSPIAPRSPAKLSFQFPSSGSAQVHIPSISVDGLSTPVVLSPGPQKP
In short: (§1)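 Sequencing on an Illumina NextSeq500 followed washing, crosslinking with 0.1% formaldehyde, proximity ligation (BsaI/T4 ligase, 1 h, 37 °C) and PCR amplification of pools that had been incubated for 30 min at room temperature with 200 nmole of a random double-stranded 16-mer DNA library in Tris/NaCl/DTT/glycerol buffer. Each pool held DNA-barcoded human transcription factors, expressed in yeast as GST fusions and captured on glutathione beads, plus a tag-only sample. Binding signal is a hexamer's read frequency for a factor divided by its frequency in the tag-only sample.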

GABPA = target: T2, GABPA (Homo sapiens, UniProt Q06546 1-454)
T2 sequence: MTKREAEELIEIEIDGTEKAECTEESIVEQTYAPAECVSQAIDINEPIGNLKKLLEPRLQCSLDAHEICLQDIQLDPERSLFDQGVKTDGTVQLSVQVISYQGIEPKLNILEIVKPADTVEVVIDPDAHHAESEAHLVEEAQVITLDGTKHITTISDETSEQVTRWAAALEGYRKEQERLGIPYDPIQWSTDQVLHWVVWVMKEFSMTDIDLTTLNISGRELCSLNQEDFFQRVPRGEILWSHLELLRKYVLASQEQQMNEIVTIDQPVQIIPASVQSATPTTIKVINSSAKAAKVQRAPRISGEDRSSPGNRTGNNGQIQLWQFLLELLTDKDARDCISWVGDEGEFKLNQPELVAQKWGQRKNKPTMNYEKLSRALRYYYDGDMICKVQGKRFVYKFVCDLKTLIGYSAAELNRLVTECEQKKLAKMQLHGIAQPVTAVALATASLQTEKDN
In short: as §1

ERG = target: T3, ERG (Homo sapiens, UniProt P11308 1-479)
T3 sequence: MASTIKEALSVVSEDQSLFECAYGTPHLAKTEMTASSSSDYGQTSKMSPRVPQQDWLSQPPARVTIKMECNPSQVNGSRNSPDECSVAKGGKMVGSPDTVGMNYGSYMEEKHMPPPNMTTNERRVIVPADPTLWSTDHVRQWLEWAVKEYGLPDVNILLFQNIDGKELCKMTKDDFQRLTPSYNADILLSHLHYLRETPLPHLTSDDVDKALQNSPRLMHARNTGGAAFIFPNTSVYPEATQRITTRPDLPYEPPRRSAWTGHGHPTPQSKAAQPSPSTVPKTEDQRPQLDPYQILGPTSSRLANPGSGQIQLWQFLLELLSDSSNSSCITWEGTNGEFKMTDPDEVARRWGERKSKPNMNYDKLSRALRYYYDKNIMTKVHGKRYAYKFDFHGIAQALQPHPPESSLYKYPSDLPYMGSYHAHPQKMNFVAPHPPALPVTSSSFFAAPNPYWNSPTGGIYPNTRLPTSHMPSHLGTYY
In short: as §1

ELF1 = ELF1 (Homo sapiens, UniProt P32519 1-619)
ELF1, sequence (P32519 whole entry): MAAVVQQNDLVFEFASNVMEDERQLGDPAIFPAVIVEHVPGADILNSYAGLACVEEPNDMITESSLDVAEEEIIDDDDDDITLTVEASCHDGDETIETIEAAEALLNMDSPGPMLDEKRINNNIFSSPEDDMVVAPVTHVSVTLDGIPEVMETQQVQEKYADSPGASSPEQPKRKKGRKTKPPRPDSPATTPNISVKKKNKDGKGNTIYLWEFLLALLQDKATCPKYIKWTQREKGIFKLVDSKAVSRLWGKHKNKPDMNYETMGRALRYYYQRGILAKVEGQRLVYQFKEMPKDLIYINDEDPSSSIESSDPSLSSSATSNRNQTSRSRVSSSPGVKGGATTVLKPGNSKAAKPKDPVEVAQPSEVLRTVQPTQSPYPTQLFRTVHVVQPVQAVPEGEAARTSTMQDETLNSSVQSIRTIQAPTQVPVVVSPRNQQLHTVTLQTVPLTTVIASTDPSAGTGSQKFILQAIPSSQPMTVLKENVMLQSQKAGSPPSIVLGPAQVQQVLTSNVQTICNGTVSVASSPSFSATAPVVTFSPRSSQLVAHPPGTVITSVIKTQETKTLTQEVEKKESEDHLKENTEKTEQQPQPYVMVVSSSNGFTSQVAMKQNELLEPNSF
In short: as §1

EHF = target: T4, EHF (Homo sapiens, UniProt Q9NZC4 1-300)
T4 sequence: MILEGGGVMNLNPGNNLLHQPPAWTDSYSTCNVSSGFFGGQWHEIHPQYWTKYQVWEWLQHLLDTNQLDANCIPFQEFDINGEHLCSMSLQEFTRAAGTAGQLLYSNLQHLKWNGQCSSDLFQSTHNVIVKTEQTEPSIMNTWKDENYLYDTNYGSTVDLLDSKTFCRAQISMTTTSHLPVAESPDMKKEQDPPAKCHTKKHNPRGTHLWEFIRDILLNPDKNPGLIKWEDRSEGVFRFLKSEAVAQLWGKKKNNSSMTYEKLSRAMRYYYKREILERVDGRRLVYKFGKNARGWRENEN
In short: as §1

SPIB = SPIB (Homo sapiens, UniProt Q01892 1-262)
SPIB, sequence (Q01892 whole entry): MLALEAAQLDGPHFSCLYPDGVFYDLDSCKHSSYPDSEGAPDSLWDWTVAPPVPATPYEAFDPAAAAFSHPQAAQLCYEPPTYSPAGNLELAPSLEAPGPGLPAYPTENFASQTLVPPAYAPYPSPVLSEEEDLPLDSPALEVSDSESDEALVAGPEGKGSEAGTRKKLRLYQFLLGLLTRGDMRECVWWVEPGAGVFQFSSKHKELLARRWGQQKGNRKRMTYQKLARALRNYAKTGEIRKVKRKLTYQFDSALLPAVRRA
In short: as §1

FEV = target: T5, FEV (Homo sapiens, UniProt Q99581 1-238)
T5 sequence: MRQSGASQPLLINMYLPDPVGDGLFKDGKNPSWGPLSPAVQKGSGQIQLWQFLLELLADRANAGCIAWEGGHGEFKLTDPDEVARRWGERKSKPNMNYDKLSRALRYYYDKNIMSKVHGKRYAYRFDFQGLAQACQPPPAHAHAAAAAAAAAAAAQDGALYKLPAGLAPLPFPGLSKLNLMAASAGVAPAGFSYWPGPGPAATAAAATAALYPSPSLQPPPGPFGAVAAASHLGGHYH
In short: as §1

ETV5 = ETV5 (Homo sapiens, UniProt P41161 1-510)
ETV5, sequence (P41161 whole entry): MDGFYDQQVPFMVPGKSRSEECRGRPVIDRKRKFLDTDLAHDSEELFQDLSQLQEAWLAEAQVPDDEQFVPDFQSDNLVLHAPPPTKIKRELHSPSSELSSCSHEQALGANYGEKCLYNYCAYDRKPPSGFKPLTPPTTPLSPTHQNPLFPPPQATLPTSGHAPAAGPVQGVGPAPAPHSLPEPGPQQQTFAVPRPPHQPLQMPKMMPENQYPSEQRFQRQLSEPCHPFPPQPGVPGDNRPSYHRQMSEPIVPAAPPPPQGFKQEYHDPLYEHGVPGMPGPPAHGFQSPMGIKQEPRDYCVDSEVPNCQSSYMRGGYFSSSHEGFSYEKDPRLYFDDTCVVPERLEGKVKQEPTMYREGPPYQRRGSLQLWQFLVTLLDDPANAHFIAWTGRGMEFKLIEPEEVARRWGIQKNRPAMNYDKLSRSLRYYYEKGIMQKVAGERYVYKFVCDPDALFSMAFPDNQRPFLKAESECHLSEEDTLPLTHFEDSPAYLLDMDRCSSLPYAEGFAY
In short: as §1

ELF4 = ELF4 (Homo sapiens, UniProt Q99607 1-663)
ELF4, sequence (Q99607 whole entry): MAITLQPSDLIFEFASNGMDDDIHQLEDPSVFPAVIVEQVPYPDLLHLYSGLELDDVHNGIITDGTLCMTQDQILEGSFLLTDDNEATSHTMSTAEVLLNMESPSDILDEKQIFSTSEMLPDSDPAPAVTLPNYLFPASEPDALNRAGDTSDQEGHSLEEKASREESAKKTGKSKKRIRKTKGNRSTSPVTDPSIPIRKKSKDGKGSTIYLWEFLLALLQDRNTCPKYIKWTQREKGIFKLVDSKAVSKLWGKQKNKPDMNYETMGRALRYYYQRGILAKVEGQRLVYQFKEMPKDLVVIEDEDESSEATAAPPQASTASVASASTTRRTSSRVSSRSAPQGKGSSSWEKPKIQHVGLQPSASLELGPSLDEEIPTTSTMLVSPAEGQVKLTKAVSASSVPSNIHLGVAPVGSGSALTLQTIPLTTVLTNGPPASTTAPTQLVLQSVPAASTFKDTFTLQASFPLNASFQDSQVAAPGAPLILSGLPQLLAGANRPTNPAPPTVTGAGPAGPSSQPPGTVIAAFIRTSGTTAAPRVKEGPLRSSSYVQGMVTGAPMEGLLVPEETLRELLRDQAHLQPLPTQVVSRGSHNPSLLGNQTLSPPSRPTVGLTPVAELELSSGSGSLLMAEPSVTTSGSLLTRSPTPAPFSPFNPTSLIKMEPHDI
In short: as §1

ELK4 = target: T6, ELK4 (Homo sapiens, UniProt P28324-2 1-405)
T6 sequence: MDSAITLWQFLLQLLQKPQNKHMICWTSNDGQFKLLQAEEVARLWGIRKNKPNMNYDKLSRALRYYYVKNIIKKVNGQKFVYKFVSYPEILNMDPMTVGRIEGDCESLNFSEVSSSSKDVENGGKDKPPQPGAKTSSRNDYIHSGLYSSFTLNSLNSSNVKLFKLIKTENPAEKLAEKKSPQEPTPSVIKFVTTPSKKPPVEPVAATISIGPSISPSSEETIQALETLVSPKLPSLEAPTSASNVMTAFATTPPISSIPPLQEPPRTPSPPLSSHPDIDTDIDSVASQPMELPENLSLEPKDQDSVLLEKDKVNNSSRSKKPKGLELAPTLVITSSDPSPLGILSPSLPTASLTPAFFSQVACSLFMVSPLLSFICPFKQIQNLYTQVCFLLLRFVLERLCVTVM
In short: as §1

ELF3 = target: T7, ELF3 (Homo sapiens, UniProt P78545 1-371)
T7 sequence: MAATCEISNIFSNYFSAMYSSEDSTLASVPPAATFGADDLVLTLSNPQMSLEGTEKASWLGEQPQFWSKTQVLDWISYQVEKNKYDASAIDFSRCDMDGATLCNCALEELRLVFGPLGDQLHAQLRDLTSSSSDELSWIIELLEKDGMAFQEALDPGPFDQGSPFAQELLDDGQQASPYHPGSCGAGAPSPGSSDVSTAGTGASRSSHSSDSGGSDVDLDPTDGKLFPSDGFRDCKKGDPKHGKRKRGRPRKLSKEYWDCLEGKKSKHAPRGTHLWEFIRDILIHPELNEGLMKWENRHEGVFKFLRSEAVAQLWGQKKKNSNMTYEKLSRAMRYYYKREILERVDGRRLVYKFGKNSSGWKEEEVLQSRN
In short: as §1

ETV1 = ETV1 (Homo sapiens, UniProt P50549 1-477)
ETV1, sequence (P50549 whole entry): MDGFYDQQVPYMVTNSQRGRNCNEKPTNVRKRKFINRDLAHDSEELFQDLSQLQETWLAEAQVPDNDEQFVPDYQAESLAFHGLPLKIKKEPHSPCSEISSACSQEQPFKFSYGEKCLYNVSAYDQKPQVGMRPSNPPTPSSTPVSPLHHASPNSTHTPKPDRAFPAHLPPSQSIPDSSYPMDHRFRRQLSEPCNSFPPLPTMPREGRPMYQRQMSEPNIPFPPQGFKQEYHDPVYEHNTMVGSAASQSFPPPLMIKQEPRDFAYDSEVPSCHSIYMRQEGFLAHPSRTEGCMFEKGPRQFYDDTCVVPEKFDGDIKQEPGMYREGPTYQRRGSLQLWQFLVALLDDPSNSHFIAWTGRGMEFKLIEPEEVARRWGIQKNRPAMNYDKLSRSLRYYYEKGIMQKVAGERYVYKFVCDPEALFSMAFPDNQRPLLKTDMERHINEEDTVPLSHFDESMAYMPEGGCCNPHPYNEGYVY
In short: as §1

ETV3L = target: T8, ETV3L (Homo sapiens, UniProt Q6ZN32 1-361)
T8 sequence: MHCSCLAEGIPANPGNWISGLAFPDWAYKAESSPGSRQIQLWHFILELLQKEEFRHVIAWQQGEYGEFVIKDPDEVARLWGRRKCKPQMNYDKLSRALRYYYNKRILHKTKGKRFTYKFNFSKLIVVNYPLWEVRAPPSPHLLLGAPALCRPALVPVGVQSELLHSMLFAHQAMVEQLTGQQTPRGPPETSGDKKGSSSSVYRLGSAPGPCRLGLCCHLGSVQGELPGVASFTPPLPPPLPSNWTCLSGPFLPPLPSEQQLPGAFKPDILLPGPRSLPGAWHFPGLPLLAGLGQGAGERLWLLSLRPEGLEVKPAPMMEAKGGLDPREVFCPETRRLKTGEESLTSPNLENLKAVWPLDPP
In short: as §1

ETS2 = target: T9, ETS2 (Homo sapiens, UniProt P15036 1-469)
T9 sequence: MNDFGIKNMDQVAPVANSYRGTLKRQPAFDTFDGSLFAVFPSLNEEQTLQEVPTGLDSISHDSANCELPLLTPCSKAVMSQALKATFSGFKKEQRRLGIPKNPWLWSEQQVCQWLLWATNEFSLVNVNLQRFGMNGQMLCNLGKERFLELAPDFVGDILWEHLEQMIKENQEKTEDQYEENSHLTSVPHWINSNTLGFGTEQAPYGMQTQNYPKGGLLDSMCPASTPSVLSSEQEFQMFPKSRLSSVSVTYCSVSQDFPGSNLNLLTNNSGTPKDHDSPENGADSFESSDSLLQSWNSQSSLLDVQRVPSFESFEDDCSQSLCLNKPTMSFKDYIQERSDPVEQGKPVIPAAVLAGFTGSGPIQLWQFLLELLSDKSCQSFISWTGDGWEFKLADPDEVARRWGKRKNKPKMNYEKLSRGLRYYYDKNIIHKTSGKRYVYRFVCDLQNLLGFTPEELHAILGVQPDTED
In short: as §1

SPDEF = target: T10, SPDEF (Homo sapiens, UniProt O95238 1-335)
T10 sequence: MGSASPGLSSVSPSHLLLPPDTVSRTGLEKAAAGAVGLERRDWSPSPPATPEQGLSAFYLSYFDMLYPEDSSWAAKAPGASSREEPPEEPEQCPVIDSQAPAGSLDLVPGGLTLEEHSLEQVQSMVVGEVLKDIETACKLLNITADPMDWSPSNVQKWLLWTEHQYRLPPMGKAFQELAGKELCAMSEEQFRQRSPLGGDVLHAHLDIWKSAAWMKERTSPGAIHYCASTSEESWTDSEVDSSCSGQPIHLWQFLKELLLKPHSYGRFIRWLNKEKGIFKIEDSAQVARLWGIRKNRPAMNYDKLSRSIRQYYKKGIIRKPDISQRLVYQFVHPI
In short: as §1

ETV7 = target: T11, ETV7 (Homo sapiens, UniProt Q9Y603 1-341)
T11 sequence: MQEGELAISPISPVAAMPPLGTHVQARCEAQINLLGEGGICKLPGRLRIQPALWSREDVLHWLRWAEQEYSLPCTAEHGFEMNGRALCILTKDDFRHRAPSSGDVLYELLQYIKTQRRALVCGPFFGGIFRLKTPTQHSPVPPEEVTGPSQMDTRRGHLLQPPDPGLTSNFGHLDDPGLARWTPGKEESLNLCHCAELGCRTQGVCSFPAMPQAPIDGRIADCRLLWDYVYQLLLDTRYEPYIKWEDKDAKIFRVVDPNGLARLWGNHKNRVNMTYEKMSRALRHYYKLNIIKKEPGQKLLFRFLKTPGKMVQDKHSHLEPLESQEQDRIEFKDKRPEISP
In short: as §1

ETV3 = target: T12, ETV3 (Homo sapiens, UniProt P41162-2 1-143)
T12 sequence: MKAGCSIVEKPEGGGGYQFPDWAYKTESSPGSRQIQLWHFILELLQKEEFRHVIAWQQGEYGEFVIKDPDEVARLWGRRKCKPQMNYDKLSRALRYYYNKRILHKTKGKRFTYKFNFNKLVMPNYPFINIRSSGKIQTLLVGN
In short: as §1

ETV6 = ETV6 (Homo sapiens, UniProt P41212 1-452)
ETV6, sequence (P41212 whole entry): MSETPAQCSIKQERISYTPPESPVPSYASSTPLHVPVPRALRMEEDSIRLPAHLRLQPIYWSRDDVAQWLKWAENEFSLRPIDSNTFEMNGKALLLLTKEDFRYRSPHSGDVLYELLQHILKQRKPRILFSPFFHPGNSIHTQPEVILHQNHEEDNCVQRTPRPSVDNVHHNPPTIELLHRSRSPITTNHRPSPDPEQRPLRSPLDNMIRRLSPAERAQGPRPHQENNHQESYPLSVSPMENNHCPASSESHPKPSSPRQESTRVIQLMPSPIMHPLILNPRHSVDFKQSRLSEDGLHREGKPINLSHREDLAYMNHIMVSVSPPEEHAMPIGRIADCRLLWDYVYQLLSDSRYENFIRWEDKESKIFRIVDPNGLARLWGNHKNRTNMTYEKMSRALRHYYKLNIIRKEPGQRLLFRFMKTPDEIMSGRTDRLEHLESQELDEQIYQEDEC
In short: as §1

Sequence: ACCGGC
- binding signal (ELK1): 1.08 fold enrichment (6-mer frequency, TF over GST control)
- binding signal (GABPA): 1.12 fold enrichment (6-mer frequency, TF over GST control)
- binding signal (ERG): 1.13 fold enrichment (6-mer frequency, TF over GST control)
- binding signal (ELF1): 1.19 fold enrichment (6-mer frequency, TF over GST control)
- binding signal (EHF): 1.12 fold enrichment (6-mer frequency, TF over GST control)
- binding signal (SPIB): 1.3 fold enrichment (6-mer frequency, TF over GST control)
- binding signal (FEV): 1.14 fold enrichment (6-mer frequency, TF over GST control)
- binding signal (ETV5): 1.1 fold enrichment (6-mer frequency, TF over GST control)
- binding signal (ELF4): 1.03 fold enrichment (6-mer frequency, TF over GST control)
- binding signal (ELK4): 1.1 fold enrichment (6-mer frequency, TF over GST control)
- binding signal (ELF3): 1.21 fold enrichment (6-mer frequency, TF over GST control)
- binding signal (ETV1): 1.23 fold enrichment (6-mer frequency, TF over GST control)
- binding signal (ETV3L): 1.21 fold enrichment (6-mer frequency, TF over GST control)
- binding signal (ETS2): 1.17 fold enrichment (6-mer frequency, TF over GST control)
- binding signal (SPDEF): 1.05 fold enrichment (6-mer frequency, TF over GST control)
- binding signal (ETV7): 1.06 fold enrichment (6-mer frequency, TF over GST control)
- binding signal (ETV3): 1.15 fold enrichment (6-mer frequency, TF over GST control)
- binding signal (ETV6): 1.31 fold enrichment (6-mer frequency, TF over GST control)
